Biological target: CFHR1
Test: pooled miR-30 sensor sort-seq; sequence = guide strand
Conditions: shRNA
Further: reference of the scale not given here.

Row | Sequence | sensor-assay potency score (higher = more potent)
1 | TGAAATTAAGAACTGATTTAAT | -1.22
2 | TCTGTCTCGACAGTATATGAGC | -1.41
3 | TTACACACAAATTCAGCTGATT | -0.226
4 | TTAAGAACTGATTTAATACTAA | -0.326
5 | TTTCCCGTAGAATCTTTGCATT | -1.19
6 | TATATGAGCATTTTGTACTGTG | 0.209
7 | TTGCACAGTATCACCTTCCAGA | -0.325
8 | TTTACACACAAATTCAGCTGAT | 0.481
9 | TAATTTGCACAGTATCACCTTC | 0.283
10 | TACTCATCTGTCTCGACAGTAT | -0.805

Source: the OligoGym collection
